Assay outcomes: PubChem BioAssay, Sanford-Burnham Center for Chemical Genomics
PLAP activator: activators of human placental alkaline phosphatase; P05187; purified PLAP enzyme, luminescent substrate read-out; active compounds read high; activation fold at 20 µM; 96,000 compounds, 1.2% hits; AID 696; in the data active = activation fold above about 2
CYP2C9 act: CYP2C9 (human) activation. P11712. recombinant CYP2C9, luciferin-H conversion, luminescence; active compounds read high; factor 1 = untreated enzyme, 0 = blocked. activation factor at 5 µM. 96,000 compounds, 1.4% hits. AID 1024;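 active = activation factor of 2 or more for CYP2C9 at a 5 µM dose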;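 note: 0 = sulfaphenazole-blocked wells and 1 = vehicle-only wells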
Target sequence (P11712 whole entry, looked up): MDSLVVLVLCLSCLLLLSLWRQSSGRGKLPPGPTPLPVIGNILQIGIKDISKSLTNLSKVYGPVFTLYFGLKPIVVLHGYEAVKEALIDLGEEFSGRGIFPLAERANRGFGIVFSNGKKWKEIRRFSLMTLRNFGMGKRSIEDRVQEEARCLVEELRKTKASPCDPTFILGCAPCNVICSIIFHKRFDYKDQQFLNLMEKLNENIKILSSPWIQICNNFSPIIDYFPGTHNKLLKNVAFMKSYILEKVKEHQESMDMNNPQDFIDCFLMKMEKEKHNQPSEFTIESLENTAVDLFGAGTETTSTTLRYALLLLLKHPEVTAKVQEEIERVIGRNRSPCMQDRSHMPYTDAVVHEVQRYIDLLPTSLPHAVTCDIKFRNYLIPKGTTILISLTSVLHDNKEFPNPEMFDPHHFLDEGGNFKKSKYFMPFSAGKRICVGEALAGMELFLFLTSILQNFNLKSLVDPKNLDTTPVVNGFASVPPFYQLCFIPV
CYP2C19 act: activators of human cytochrome P450 2C19 | P33261 | recombinant CYP2C19, luciferin-H EGE luminescence; active compounds read high; 0 = fully inhibited enzyme, 1 = untreated enzyme | activation factor at 5 µM | 96,000 tested, under 10 active | AID 1025;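 active = activation factor of at least 2 at 5 µM in the primary screen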;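 note: 0 = wells with 2.5 mM tranylcypromine and 1 = vehicle-only wells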
CYP2C19 inh: inhibitors of human CYP2C19 | P33261 | CYP2C19 Supersomes, luciferin-H EGE luminescence, 30 min | inhibition, % at 5 µM | 96,000 compounds, 21% hits;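 active = CYP2C19 inhibition above a set limit at 5 µM in the primary screen, cut at about 50% in these data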;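 note: plate controls were negative control wells for no effect and 2.5 mM tranylcypromine positive control for full effect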
CYP2C9 inh: blocks human cytochrome P450 2C9. P11712. CYP2C9 Supersomes, luciferin-H conversion, luminescence. inhibition, % at 5 µM. 96,000 compounds, 20% hits;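 active = blocking of liver enzyme CYP2C9 beyond about 50% at 5 µM, limit read from the data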
Starred values were filed as active, the others as inactive; nt = not tested or not shown. Rows were chosen to be rich in hits. Some 31% of all compounds tested hit in one or more screens of this group.

SMILES	PLAP activator	CYP2C9 act	CYP2C19 act	CYP2C19 inh	CYP2C9 inh
COc1cccc(CNC(=O)C2CCCN(c3nn4c(=O)cc(C)nc4s3)C2)c1OC (stereo not drawn)	0.9	0.9	0.6	37	10
CCc1c(C)nc2ncnn2c1N1CCC(C(=O)NCc2cccc(OC)c2)CC1	1.1	1	0.9	6	-2
[O-]/[N+](=C\c1ccc(F)cc1)c1ccccc1	0.8	1	0.7	32	-3
O=C(Cc1ccccc1)N/N=C\c1ccc(Br)o1	0.9	1	0.7	30	-1
CCCCc1cc(=O)oc2cc(OCC(=O)N(CC)CC)c(Cl)cc12	1.4	0.8	1.1	-10	17
CCOC12NC(=O)CC(=O)N1C(c1ccccc1)=CS2 (stereo not drawn)	1.4	0.8	0.7	26	20
C/C(=N\NS(=O)(=O)c1ccc(Cl)c([N+](=O)[O-])c1)c1ccc(C)o1	1.3	0.1	0.2	83*	88*
CCCCCCN=CC1=C(O)CC(C)(C)CC1=O	1.2	0.8	0.8	21	18
O=C(CC(c1ccccc1)c1ccccc1)OCn1nnc2ccccc2c1=O	1.4	0.1	0.2	85*	95*
Cc1cccc(-n2c(C)n[nH]c2=S)c1	1	1	0.9	10	-5
COc1ccccc1C(=O)Nc1ccc2c(c1)OCO2	0.7	0.9	0.1	90*	14
CCCCCc1c(C)nc(Nc2nc(C)c3cc(OC)ccc3n2)[nH]c1=O	2*	0.5	0.6	44	48
CCOC(=O)c1nnn(-c2nc(OC)nc(N3CCCC3)n2)c1-c1ccccc1	1.1	0.5	0.3	68*	53*
CCN(CC)C(=O)CSc1nc2ccccc2c(=O)n1-c1ccccc1OC	1.6	0.5	0.8	19	53*
COC(=O)COc1ccc(S(=O)(=O)Nc2ccc3c(c2)OCCO3)cc1Cl	1.1	0.1	0	98*	92*
O=C(O)C1CCCN1S(=O)(=O)c1ccc2[nH]c(=O)c(=O)[nH]c2c1 (stereo not drawn)	0.9	1.1	1.1	-9	-11
Cc1ccc(C(=O)N2CCN(c3cccc(Cl)c3)CC2)cc1C	1.6	1.3	0.3	71*	-32
Cc1ccc(S(=O)(=O)NCCOc2nc(N3CCOCC3)nc(N3CCOCC3)n2)cc1	1.2	0.6	0.8	24	36
CS(=O)(=O)N(CC(=O)N1CCOCC1)c1ccc2c(c1)OCO2	1	0.9	0.9	12	11
O=C(c1cc(Cl)cc(Cl)c1)N1CCOCC1	0.9	1.2	1	-3	-23
COc1ccc(S(=O)(=O)N(C)CC(=O)Nc2ccc3c(c2)OCO3)cc1OC	0.9	0.9	0.8	25	15
COc1ccc(NC(=O)c2oc3ccccc3c2NC(=O)c2ccco2)c(OC)c1	1	0.6	0.9	10	36
COc1ccc(C(C(=O)NCc2ccccc2)N(Cc2ccc3c(c2)OCO3)C(=O)c2cnccn2)cc1 (stereo not drawn)	1.7	0.1	0.1	94*	94*
COCCOC(=O)C1=C(C)N=C2SCCC(=O)N2C1/C=C/c1ccccc1 (stereo not drawn)	1.2	0.1	0.2	81*	93*
CC1(C)N=C(c2cccs2)C(C)(C)N1O	1	0.9	0.9	6	8
SMILES	PLAP activator	CYP2C9 act	CYP2C19 act	CYP2C19 inh	CYP2C9 inh
CCN1CCN(C(C)C(=O)Nc2c(C)n(C)n(-c3ccccc3)c2=O)CC1 (stereo not drawn)	0.9	1.1	1.1	-10	-10
CCOC(=O)c1c(C)n(OCc2ccccc2)c2ccc3nonc3c12	1	0.4	1	-3	60*
CSc1ccc(C2C(C#N)=C(N)N(c3ccccc3)C3=C2C(=O)CCC3)cc1 (stereo not drawn)	1.5	0.1	0.3	74*	90*
CSc1nc2ccc(S(=O)(=O)N3CCCC3)cc2s1	0.7	0.5	0	99*	53*
COc1ccc(NC(=O)CN2CCN(CC(=O)Nc3ccccc3F)CC2)cc1OC	1.2	0.8	0.8	19	20
C/C(N)=C(/C#N)C(=O)COC(=O)CC1CCCC1	1	0.6	0.1	88*	41
COCc1cc(=O)[nH]c(/N=C(\N)Nc2ccc(Oc3ccccc3)cc2)n1	1.7	0.9	1	4	15
COCCn1nnnc1SCC(=O)c1ccccc1	0.9	1.9	0.3	67*	-89
CCCC(O)(CCN1CCOCC1)c1ccc(Br)cc1 (stereo not drawn)	1.4	0.9	0.6	36	6
Cc1ccc(C(=O)Nc2ccc3c(c2)OCO3)cc1	0.9	0.7	0.6	38	27
Cc1cc(C)cc(N(CC(=O)NC2CCC(C)CC2)S(=O)(=O)c2c(C)noc2C)c1 (stereo not drawn)	1.1	0.9	1	5	12
CCCC(=O)Nc1c(C)nn(C(=O)CCC)c1C	1	1.1	1	-5	-7
COc1ccc(S(=O)(=O)N2CCOCC2)c(Cl)c1Cl	1.2	4*	0.3	70*	-304
CCOC(=O)c1cnn(CCOC(=O)C(C)(C)C)c1NC(=O)C(C)(C)C	0.9	1.2	1	-5	-16
CCOC(=O)C1=C(C)N=C2SC(C)C(=O)N2C1/C=C/c1ccccc1OC (stereo not drawn)	1.7	0.2	0.5	49	80*
O=C(NCc1ccccn1)C1CCCN(S(=O)(=O)c2ccccc2)C1 (stereo not drawn)	0.9	1	1.1	-7	1
COc1ccc(CCn2c(C)cc(C(=O)CSc3nnnn3C)c2C)cc1	1	0.8	0.6	41	19
CCC(CC)C(=O)NCCc1cc2ccc(C)c(C)c2[nH]c1=O	1	0.9	1.1	-5	13
O=C(C1CCN(S(=O)(=O)c2cccc3nsnc23)CC1)N1CCc2ccccc21	1.3	0.6	0.5	51*	44
CCc1cc2c(CN3CCN(CCO)CC3)cc(=O)oc2cc1O	1.1	1.3	0.9	6	-35
COc1ccc(N2CCN(C(=O)CN(c3ccccc3)S(C)(=O)=O)CC2)cc1	0.9	0.9	1	2	12
Cc1noc(C)c1C(=O)Nc1ccc(F)c(F)c1	1	0.9	0.6	37	10
CCCCCCn1c(C(C)NC(=O)c2ccco2)nc2ccccc21 (stereo not drawn)	1.7	0.4	0.6	42	56*
Cc1ccc(NC(C)c2cc(Cl)ccc2O)cc1 (stereo not drawn)	1.3	0	0	100*	98*
CCc1ccc(NC2=CC(=O)CC(c3ccco3)C2)cc1 (stereo not drawn)	0.8	0.5	0.5	54*	53*
SMILES	PLAP activator	CYP2C9 act	CYP2C19 act	CYP2C19 inh	CYP2C9 inh
CC(=O)Nc1cc(C(=O)N2CCCC2)ccc1Sc1ccc(C)cc1	1.5	0.6	0.4	65*	36
Cc1cc(C)nc(NS(=O)(=O)c2ccc(-n3cccc3)cc2)n1	1.3	0.9	0.7	34	15
CCOc1cccc(C(=O)N(Cc2ccc(F)cc2)C2CCS(=O)(=O)C2)c1 (stereo not drawn)	1.5	0.7	0.5	51*	30
OCCN(Cc1ccccc1)Cc1ccc(Cl)cc1Cl	1.1	0.4	0	95*	57*
COC(=O)c1ccccc1NC(=O)NCc1ccco1	1.3	0.9	0.7	31	8
O=C(CSc1ccccc1)Nc1cccnc1	1.1	0.9	0.6	42	7
